Test results: PubChem BioAssay (NCATS)
Several values for one entry are separate records, joined by “and”; a condition that tells them apart may be missing. Identical values can stand only once. Inconclusive results are not listed. Activity calls are given as the source filed them. Unless noted, calls follow the shape of the dose curve; as a rule, active = well fitted curve in the direction sought with a large enough effect; inconclusive = small, poorly fitted or top-dose-only effect, or another doubt; inactive = no such curve, though single readings can be large; an effect the other way counts as inactive or inconclusive.

How the values were obtained:
JEG-3 = assay: Primary qHTS to identify gynecologic anti-cancer compounds using libraries of approved drugs and bioactive compounds (AID 1345084); conditions: Gynecologic cancer cell panel viability, ATPlite luminescence, 48 h; series mostly up to 57.5 µM; also: nearly all actives have a fitted effect of over 55% in size; also: potency is read from the fitted curve at half-maximal effect
Summary of the method: (§1)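 Cytotoxicity screen measuring ATP content by luciferase luminescence. Each compound is applied at five concentrations for 48 h at 37 C with 5% CO2.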

OV90 = assay: as above; conditions: Gynecologic cancer cell panel viability, ATPlite luminescence, 48 h; series mostly up to 57.5 µM
Summary of the method: as §1

PA-1 = assay: as above; conditions: Gynecologic cancer cell panel viability, ATPlite luminescence, 48 h; series mostly up to 57.5 µM
Summary of the method: as §1

Tov-21-G = assay: as above; conditions: Gynecologic cancer cell panel viability, ATPlite luminescence, 48 h; series mostly up to 57.5 µM
Summary of the method: as §1

Tov112D = assay: as above; conditions: Gynecologic cancer cell panel viability, ATPlite luminescence, 48 h; series mostly up to 57.5 µM
Summary of the method: as §1

[1] = Drug repurposing screens with cells derived from glioblastoma tumor samples (AID 1345199); conditions: GBM patient neurospheres viability, ATP luminescence, 48 h; also: nearly all actives have a fitted effect of over 40% in size; also: potency is read from the fitted curve at half-maximal effect; as to activity, negative = cell killing: % is scaled to controls: 0 for no effect and ±100 for the full control effect
Summary of the method: (§2)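 Primary testing used CD133+ neurospheres from four GBM patients, seven concentrations, 48 h exposure and ATP-based viability; confirmation added three slower-growing patient lines.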

astro = assay: as above; conditions: viability, ATP luminescence, 48 h; series mostly up to 45.9 µM
Summary of the method: as §2

SKOV3 = assay: Primary qHTS to identify gynecologic anti-cancer compounds using libraries of approved drugs and bioactive compounds (AID 1345084); conditions: Gynecologic cancer cell panel viability, ATPlite luminescence, 48 h; series mostly up to 57.5 µM; also: nearly all actives have a fitted effect of over 55% in size; also: potency is read from the fitted curve at half-maximal effect
Summary of the method: as §1

[2] = target: Nuclear receptor subfamily 1 group I member 2 (Rattus norvegicus) (UniProt Q9R1A7); assay: qHTS assay for small molecule activators of the rat pregnane X receptor (rPXR) signaling pathway (AID 651751; call rule not given here; also: 0% is about no effect); conditions: rPXR reporter cells, luciferase (One-Glo), 24 h
Sequence of Nuclear receptor subfamily 1 group I member 2 (Rattus norvegicus) (Q9R1A7 whole entry, looked up): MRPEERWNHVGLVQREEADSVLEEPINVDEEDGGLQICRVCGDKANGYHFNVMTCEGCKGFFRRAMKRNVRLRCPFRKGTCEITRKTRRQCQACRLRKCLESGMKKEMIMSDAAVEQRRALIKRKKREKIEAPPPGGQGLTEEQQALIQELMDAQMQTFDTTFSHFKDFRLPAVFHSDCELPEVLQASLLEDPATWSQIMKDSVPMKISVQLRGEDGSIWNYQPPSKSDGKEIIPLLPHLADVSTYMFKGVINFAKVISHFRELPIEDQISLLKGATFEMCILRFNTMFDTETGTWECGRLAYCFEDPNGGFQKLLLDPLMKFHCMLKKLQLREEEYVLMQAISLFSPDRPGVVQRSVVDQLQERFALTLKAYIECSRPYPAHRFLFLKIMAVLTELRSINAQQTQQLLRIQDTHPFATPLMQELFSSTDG

[3] = at 45.9 µM (top of the series), tumour line B
[4] = at 45.9 µM (top of the series), tumour line D
[5] = at 46.1 µM (top of the series), tumour line C
[6] = at 20 µM (top of the series), tumour line C
[7] = at 21.2 µM (top of the series), tumour line B
[8] = at 21.2 µM (top of the series), tumour line D
[9] = at 46 µM (top of the series), tumour line A

CNC1(C)C2CCC(C2)C1(C)C (stereo not given)
inactive: Potency (JEG-3) | Potency (OV90) | Potency (PA-1) | Potency (Tov-21-G) | Potency (Tov112D) | activity, negative = cell killing [1, 3] 1.71% | activity, negative = cell killing [1, 4] 0.479% | activity, negative = cell killing [1, 5] 3.06% | Potency (astro)

Brc1c(NC2=NCCN2)ccc2nccnc12
inactive: Potency (JEG-3) | Potency (OV90) | Potency (PA-1) | Potency (SKOV3) | Potency (Tov-21-G) | Potency (Tov112D) | activity, negative = cell killing [1, 3] -5.79% | activity, negative = cell killing [1, 4] -4.16% | activity, negative = cell killing [1, 5] 4.36% | Potency (astro)

CCc1c(C)[nH]c2c1C(=O)C(CN1CCOCC1)CC2 (stereo not given)
inactive: Potency (JEG-3) | Potency (OV90) | Potency (PA-1) | Potency (SKOV3) | Potency (Tov-21-G) | Potency (Tov112D) | activity, negative = cell killing [1, 6] -3.97% | activity, negative = cell killing [1, 7] -15.8% | activity, negative = cell killing [1, 8] 1.91% | Potency (astro)

CCN(CC)CC(=O)Nc1c(C)cccc1C
inactive: Potency (JEG-3) | Potency (OV90) | Potency (PA-1) | Potency (SKOV3) | Potency (Tov-21-G) | Potency (Tov112D) | activity, negative = cell killing [1, 3] -12.8% | activity, negative = cell killing [1, 9] 16.4% | activity, negative = cell killing [1, 5] -29.2% | Potency (astro)

COc1ccc(CCN(C)CCCC(C#N)(c2cc(OC)c(OC)c(OC)c2)C(C)C)cc1OC (stereo not given)
active: Potency ([1]; tumour line A) 14.1 µM
inactive: Potency (JEG-3) | Potency (OV90) | Potency (SKOV3) | Potency (Tov-21-G) | Potency (Tov112D) | activity, negative = cell killing [1, 3] -13.5% | activity, negative = cell killing [1, 5] -13.9% | Potency (astro)

O=C(O)CCCCCCCC(=O)O
inactive: Potency (JEG-3) | Potency (OV90) | Potency (PA-1) | Potency (SKOV3) | Potency (Tov-21-G) | Potency (Tov112D) | activity, negative = cell killing [1, 3] -8.57% | activity, negative = cell killing [1, 4] -5.03% | activity, negative = cell killing [1, 5] -6.63% | Potency (astro) | max response [2] -2.29%

c1ccc2c(c1)CCCC2C1=NCCN1 (stereo not given)
inactive: Potency (JEG-3) | Potency (OV90) | Potency (PA-1) | Potency (Tov-21-G) | Potency (Tov112D) | activity, negative = cell killing [1, 3] 0.679% | activity, negative = cell killing [1, 4] 3.62% | activity, negative = cell killing [1, 5] -14.8% | Potency (astro)

NC(=O)N1c2ccccc2C=Cc2ccccc21
inactive: Potency (JEG-3) | Potency (OV90) | Potency (PA-1) | Potency (Tov-21-G) | Potency (Tov112D) | activity, negative = cell killing [1, 3] -0.221% | activity, negative = cell killing [1, 4] -27.4% | activity, negative = cell killing [1, 9] -32.7% | activity, negative = cell killing [1, 5] -16.6% | Potency (astro) | max response [2] 5.91% and 3.5%

CC(=O)Nc1nnc(S(N)(=O)=O)s1
inactive: Potency (JEG-3) | Potency (OV90) | Potency (PA-1) | Potency (Tov-21-G) | Potency (Tov112D) | activity, negative = cell killing [1, 3] -5.69% | activity, negative = cell killing [1, 4] 0.278% | activity, negative = cell killing [1, 9] 1.18% | activity, negative = cell killing [1, 5] -27.5% | Potency (astro) | max response [2] 0.356%

CCn1nc(C(=O)O)c(=O)c2cc3c(cc21)OCO3
inactive: Potency (JEG-3) | Potency (OV90) | Potency (PA-1) | Potency (Tov-21-G) | Potency (Tov112D) | activity, negative = cell killing [1, 6] -1.32% | activity, negative = cell killing [1, 7] -10.1% | activity, negative = cell killing [1, 8] -5.8% | activity, negative = cell killing ([1]; at 21.3 µM (top of the series), tumour line A) -22.7% | Potency (astro)

c1cnc(N2CCN(Cc3ccc4c(c3)OCO4)CC2)nc1
inactive: Potency (JEG-3) | Potency (OV90) | Potency (PA-1) | Potency (SKOV3) | Potency (Tov-21-G) | Potency (Tov112D) | activity, negative = cell killing [1, 3] -3.93% | activity, negative = cell killing [1, 4] -6.17% | activity, negative = cell killing [1, 5] -21.6% | Potency (astro)

C(=C\c1ccccc1)/CN1CCN(C(c2ccccc2)c2ccccc2)CC1
active: Potency ([1]; tumour line A) 7.08 µM
inactive: Potency (JEG-3) | Potency (OV90) | Potency (PA-1) | Potency (Tov-21-G) | Potency (Tov112D) | activity, negative = cell killing [1, 6] -1.05% | activity, negative = cell killing [1, 7] -13.5% | activity, negative = cell killing [1, 8] -14% | Potency (astro)

CC1=NS(=O)(=O)c2cc(Cl)ccc2N1
inactive: Potency (JEG-3) | Potency (PA-1) | Potency (Tov-21-G) | Potency (Tov112D) | activity, negative = cell killing [1, 3] -1.9% | activity, negative = cell killing [1, 4] 2.33% | activity, negative = cell killing [1, 9] -21.7% | activity, negative = cell killing [1, 5] 8.3% | Potency (astro)

Fc1ccc(C(c2ccc(F)cc2)N2CCN(C/C=C/c3ccccc3)CC2)cc1
inactive: Potency (JEG-3) | Potency (PA-1) | Potency (SKOV3) | Potency (Tov-21-G) | Potency (Tov112D)

CNCCC(Oc1ccccc1OC)c1ccccc1 (stereo not given)
active: Potency ([1]; tumour line A) 12.6 µM
inactive: Potency (JEG-3) | Potency (PA-1) | Potency (SKOV3) | Potency (Tov-21-G) | Potency (Tov112D) | activity, negative = cell killing [1, 3] -10.4% | activity, negative = cell killing [1, 4] -19.1% | activity, negative = cell killing [1, 5] -16.2% | Potency (astro)

C[C@H](CS)C(=O)N1CCC[C@H]1C(=O)O
inactive: Potency (JEG-3) | Potency (PA-1) | Potency (Tov-21-G) | Potency (Tov112D) | activity, negative = cell killing [1, 3] 1.21% | activity, negative = cell killing [1, 4] -0.196% | activity, negative = cell killing [1, 9] -14.4% | activity, negative = cell killing [1, 5] -15.5% | Potency (astro)

CN1CCN(C2=Nc3ccccc3Oc3ccc(Cl)cc32)CC1
active: Potency ([1]; tumour line A) 12.6 µM
inactive: Potency (JEG-3) | Potency (PA-1) | Potency (SKOV3) | Potency (Tov-21-G) | Potency (Tov112D) | activity, negative = cell killing [1, 6] -15.4% | activity, negative = cell killing [1, 7] -17.3% | activity, negative = cell killing [1, 8] -18.3% | Potency (astro)

c1cc(CN2CCCCC2)cc(OCCCNc2nc3ccccc3s2)c1
inactive: Potency (JEG-3) | Potency (PA-1) | Potency (Tov-21-G) | Potency (Tov112D)

CC(C)(C)NCC(O)c1cc(O)cc(O)c1 (stereo not given)
inactive: Potency (JEG-3) | Potency (PA-1) | Potency (SKOV3) | Potency (Tov-21-G) | Potency (Tov112D) | activity, negative = cell killing [1, 3] 0.586% | activity, negative = cell killing [1, 4] -16.8% | activity, negative = cell killing [1, 9] -15.6% | activity, negative = cell killing [1, 5] -15.7% | Potency (astro)

COCC(=O)O[C@]1(CCN(C)CCCc2nc3ccccc3[nH]2)CCc2cc(F)ccc2[C@@H]1C(C)C
active: Potency (OV90) 22.4 µM | Potency (astro) 10 µM
inactive: Potency (PA-1) | Potency (Tov-21-G) | Potency (Tov112D)

CN(C)CC/C=C1\c2ccccc2COc2ccccc21
inactive: Potency (JEG-3) | Potency (PA-1) | Potency (SKOV3) | Potency (Tov-21-G) | Potency (Tov112D) | activity, negative = cell killing [1, 3] -27.9% | activity, negative = cell killing [1, 5] -1.82% | Potency (astro)
active: Potency ([1]; tumour line A) 14.1 µM

CN(C)CC[C@@H](c1ccc(Br)cc1)c1ccccn1
active: Potency ([1]; tumour line A) 11.2 µM
inactive: Potency (JEG-3) | Potency (PA-1) | Potency (SKOV3) | Potency (Tov-21-G) | Potency (Tov112D) | activity, negative = cell killing [1, 3] -11% | activity, negative = cell killing [1, 5] 2.86% | Potency (astro)

COCCCC/C(=N\OCCN)c1ccc(C(F)(F)F)cc1
inactive: Potency (JEG-3) | Potency (PA-1) | Potency (Tov-21-G) | Potency (Tov112D)

COC(=O)C1=C(C)NC(C)=C(C(=O)OCCN(C)Cc2ccccc2)C1c1cccc([N+](=O)[O-])c1 (stereo not given)
active: Potency ([1]; tumour line A) 8.91 µM | Potency ([1]; tumour line D) 14.1 µM
inactive: Potency (JEG-3) | Potency (Tov-21-G) | activity, negative = cell killing [1, 5] 14.5%

Cc1nc2sccn2c(=O)c1CCN1CCC(=C(c2ccc(F)cc2)c2ccc(F)cc2)CC1
active: Potency (astro) 20 µM
inactive: Potency (JEG-3) | Potency (PA-1) | Potency (SKOV3) | Potency (Tov-21-G) | Potency (Tov112D)
